# Results filed as inconclusive are left out. A call without a number means that no potency is given here. Calls of active or inactive are those of the source. Calls follow the shape of the dose curve; as a rule, active = well fitted cell-killing curve with a large enough effect; inconclusive = small, poorly fitted or top-dose-only effect, or effect the other way; inactive = no such curve, though single readings can be large or run the other way.
# Test: Viability qHTS for spleen associated tyrosine kinase inhibitor (SYKi) naive MV4-11 cells (AID 1963823); also: nearly all actives have a fitted effect of over 40% in size
# Conditions: MV4-11 AML viability, CellTiter-Glo luminescence, 72 h; series mostly up to 45 µM
# How it was run: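 qHTS, SYK inhibitor-naive MV4-11; 500 cells/well; 72 hr compound exposure, 37 C; CellTiter-Glo added, 10 min RT; luminescence read.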
# Potency is read from the fitted curve at half-maximal effect.
SMILES,Potency,viability (% of control)
CC1CCC2C(C(=O)O)=CC3(O)CC(C)(C)CC123 (stereo not given),inactive,–
C=C1C(=O)O[C@H]2C1CCC(C)=C1C(=O)C=C(C)[C@@]12O (stereo not given in full),7.31 µM (active),–
CC1(C)CC[C@]2(C(=O)O[C@@H]3O[C@H](CO)[C@@H](O)[C@H](O)[C@H]3O)CC[C@]3(C)C(=CCC4[C@@]5(C)CC[C@H](O[C@@H]6O[C@H](C(=O)O)[C@@H](O)[C@H](O[C@@H]7O[C@H](CO)[C@H](O)[C@H](O)[C@H]7O)[C@H]6O)C(C)(C)C5CC[C@]43C)C2C1 (stereo not given in full),–,81.1% [at 9.25 µM] (inactive)
Cc1c(Cl)cccc1S(=O)(=O)Nc1nc(NCCc2ccccc2)nc2c1CN(Cc1ccccc1)CC2,16.4 µM (active),–
CC1(C)C[C@@H]2[C@H](C1)[C@@]1(C)C[C@]13C(O)OC[C@]3(O)[C@H]2O (stereo not given in full),inactive,–
C=C1C(=O)OC2C1CCC1(C)C(O)CCC(=C)C21 (stereo not given),9.2 µM (active),–
COC(=O)[C@]12C(=O)C(C)=C(O)[C@@]1(C)C(C)=CC1[C@@]34CC[C@@H](OC(C)=O)C(C)(C)C3[C@H](C[C@]12C)OC4=O (stereo not given in full),inactive,–
CC(C)(Cc1ccccc1)NCC(O)c1ccc(O)c(NS(C)(=O)=O)c1 (stereo not given),inactive,–
CC1OC(OCC2OC(OC3CCC4(C)C(CCC5(C)C4CC=C4C6CC(C)(C)CCC6(C(=O)OC6OC(CO)C(O)C(O)C6O)CCC45C)C3(C)CO)C(O)C(O)C2O)C(O)C(O)C1O (stereo not given),–,79.6% [at 9.25 µM] (inactive)
Cc1ccccc1NC(=O)Nc1ccc(CC(=O)N(C)[C@@H](CC(C)C)C(=O)NCC[C@H](NC(=O)[C@@H]2CCCN2S(=O)(=O)c2cc(Cl)cc(Cl)c2)C(=O)O)cc1,inactive,–
